# Source: PubChem BioAssay (NCATS)
# Results filed as inconclusive are left out. Entries that show only a call come without a potency. Activity calls are given as the source filed them. Calls follow the shape of the dose curve; as a rule, active = well fitted cell-killing curve with a large enough effect; inconclusive = small, poorly fitted or top-dose-only effect; inactive = flat fitted curve, though single readings scatter. Numbered stars: 1 amine (or outer) side, 2 acyl side, 3 side chain; on linkers, the order of the positions; unused ones are H or OH. Bridge positions count the residues as written; N and C are the ends. Square brackets hold non-standard residues; d marks the D form. Peptide text beside a SMILES is read from it. I, II: the chains in the order shown. Actinocin(9to1) = Cc1c2oc3c(C)ccc(C(=O)[*:1])c3nc-2c(C(=O)[*:2])c(N)c1=O; NMeV = CN[C@H](C(=O)O)C(C)C; Sar = CNCC(=O)O
# Assay: qHTS of pediatric cancer cell lines to identify multiple opportunities for drug repurposing: Primary screen for RD cells (AID 1347104); also: nearly all actives have a fitted effect of over 55% in size
# Settings: RD rhabdomyosarcoma viability, CellTiter-Glo luminescence, 48 h; series mostly up to 46 µM
# Source text: Drug repurposing or repositioning has been offered as a strategy for drug development in oncology programs. This approach has special potential for childhood cancers and other rare or orphan diseases, where the expected return on new drug development has been a disincentive to pharmaceuticals. […] In this project we exploit the poly-pharmacology of drugs to discover new indications via phenotypic screening of a panel of 19 well-characterized cell lines derived from solid tumors seen in children and adolescents. The goal is to identify approved drugs with previously unrecognized anticancer properties that has the potential to reveal new mechanisms and biological processes involved in carcinogenesis or drug resistance. We employed a titration-based paradigm (quantitative high-throughput screening or qHTS), where all compounds were tested at multiple concentrations for their effect on cell viability. Concentration-response curves (CRCs) were derived directly from the primary screen, and both potency and efficacy values were used to identify compounds with robust bioactivity profiles. We screened the NIH Chemical Genomics Center (NCGC) Pharmaceutical Collection (NPC) and Mechanism Interrogation Plate (MIPE) small molecule collections of approved and investigational compounds against these cell lines; and measured metabolically active cells after 48 hours of compound treatment as a proxy for cell viability. […] Assay Submitter: Nathalia J. Martinez, National Center for Advancing Translational Sciences, National Institutes of Health, Rockville, MD, USA; email: natalia.martinez@nih.gov Shen, M et al. Quantitative high-throughput phenotypic screening of pediatric cancer cell lines identifies multiple opportunities for drug repurposing. Oncotarget 2017 Dec 19;9(4):4758-4772. PMID 29435139.
# The cells were obtained from University of North Carolina (UNC), Pediatric Preclinical Testing Program (PPT), and Coriell Institute (CI). qHTS cell viability assay: Cells were assayed in growth media at a density of 500-1,000 cells/well. Five microliters of cells were dispensed into 1,536-well, white, solid-bottom, TC-treated plates (Greiner Bio One) using a multidrop dispenser and incubated at 37 degrees C, 5% CO2, under a humidified atmosphere for 5 hours. Twenty-three nanoliters of compounds and controls (neutral control DMSO or positive control bortezomib at final concentration of 2.3 µM) were subsequently transferred by Kalypsys pintool. For primary screens, the MIPE collection was tested at 11-point dilutions (final concentrations range from 0.78 nM to 46 µM) and the NPC collection at 8-point dilutions (final concentrations range from 0.59 nM to 46 µM). Compounds tested in follow-up screens were assayed at 11-point dilutions. Cells were incubated for 48 hours, followed by addition of 3 µL of CellTiter-Glo (Promega). After a 15 min incubation at room temperature, samples were analyzed for luminescence intensity using a ViewLux High-throughput CCD imager equipped with clear filters.
# Potency is read from the fitted curve at half-maximal effect.
row,Structure (SMILES),Potency
1,O=C(OCC(O)CO)c1ccccc1Nc1ccnc2cc(Cl)ccc12 (stereo not given),inactive
2,COC(=O)[C@@H]1CC2=CC(=O)CC[C@]2(C)[C@@]23O[C@@H]2C[C@@]2(C)[C@@H](CC[C@@]24CCC(=O)O4)[C@H]13,inactive
3,c1ccc(OCc2ccc(CCCN3CCOCC3)cc2)cc1,inactive
4,CCCCN1CCCC1C(=O)Nc1c(C)cc(C)cc1C (stereo not given),inactive
5,O=C(OCCOCCO)c1ccccc1Nc1cccc(C(F)(F)F)c1,inactive
6,COC(=O)CCc1ccc(OCC(O)CNC(C)C)cc1 (stereo not given),inactive
7,CCC(=O)c1c(O)cc(O)cc1O,inactive
8,CN1[C@@H]2CC[C@H]1CC(OC(=O)c1c[nH]c3ccccc13)C2 (stereo not given in full),inactive
9,CC(C)n1nc(-c2cc3cc(O)ccc3[nH]2)c2c(N)ncnc21,8.41 µM (active)
10,COc1ccc(OC)c(C(O)CNC(=O)CN)c1 (stereo not given),inactive
11,CC1(C)O[C@@H]2C[C@H]3[C@@H]4C[C@H](F)C5=CC(=O)CC[C@]5(C)[C@H]4[C@@H](O)C[C@]3(C)[C@]2(C(=O)CO)O1,inactive
12,COc1cc(-c2ccc(=O)[nH]n2)ccc1OC(F)F,inactive
13,CN1C(CCl)Nc2cc(Cl)c(S(N)(=O)=O)cc2S1(=O)=O (stereo not given),inactive
14,COc1cccc(OC)c1C(=O)N[C@@H]1C(=O)N2[C@@H]1SC(C)(C)[C@@H]2C(=O)O,inactive
15,"Cc1c2oc3c(C)ccc(C(=O)N[C@@H]4C(=O)N[C@H](C(C)C)C(=O)N5CCC[C@H]5C(=O)N(C)CC(=O)N(C)[C@@H](C(C)C)C(=O)O[C@@H]4C)c3nc-2c(C(=O)N[C@@H]2C(=O)N[C@H](C(C)C)C(=O)N3CCC[C@H]3C(=O)N(C)CC(=O)N(C)[C@@H](C(C)C)C(=O)O[C@@H]2C)c(N)c1=O (I: T[dV]P[Sar][NMeV] / II: T[dV]P[Sar][NMeV]; ester I:1-I:C, II:1-II:C; linker I:N-II:N via Actinocin(9to1))",0.0133 µM (active)
16,Cc1ncc(CSSCc2cnc(C)c(O)c2CO)c(CO)c1O,inactive
17,CCOC(=O)/C=C(C)/C=C/C=C(C)/C=C/c1c(C)cc(OC)c(C)c1C,inactive
18,CN(C/C=C/c1ccccc1)Cc1cccc2ccccc12,inactive
19,CCN1CCN(c2cc3c(cc2F)c(=O)c(C(=O)O)cn3C2CC2)CC1,inactive
20,N[C@@H](CCC(=O)N[C@@H](CS)C(=O)NCC(=O)O)C(=O)O,inactive

row,Structure (SMILES),Potency
1,NCCc1ccn[nH]1,inactive
2,OCc1ccccc1O,inactive
3,C[C@@H]1C[C@H]2[C@@H]3CCC4=CC(=O)C=C[C@]4(C)[C@@]3(F)[C@@H](O)C[C@]2(C)[C@H]1C(=O)CO,inactive
4,O=c1[nH]c(=O)n([C@H]2CCCO2)cc1F,inactive
5,CN=C(NC#N)Nc1ccc(C2=NNC(=O)CC2C)cc1 (stereo not given),inactive
6,CCOC(=O)n1ccn(C)c1=S,inactive
7,CC(=O)OCC(=O)[C@@]12N=C(C)O[C@@H]1C[C@H]1[C@@H]3CCC4=CC(=O)C=C[C@]4(C)[C@H]3[C@@H](O)C[C@@]12C,inactive
8,COc1cc(OC)cc(OC)c1,inactive
9,C[C@@H]1CN(CCCn2c3ccccc3c3ccccc32)C[C@H](C)N1,26.6 µM (active)
10,CCCCCCC[N+](CC)(CC)CCCCc1ccc(Cl)cc1,13.3 µM (active)
11,O=C(CCCN1CCC(O)(c2ccc(Br)cc2)CC1)c1ccc(F)cc1,inactive
12,Cc1c(C(N)=O)cc([N+](=O)[O-])cc1[N+](=O)[O-],inactive
13,COCc1c(C(C)C)nc(C(C)C)c(/C=C/[C@@H](O)C[C@@H](O)CC(=O)O)c1-c1ccc(F)cc1,1.68 µM (active)
14,C/C=C/c1ccc(OC)cc1,inactive
15,NC(=NCCCCCCN=C(N)/N=C(\N)Nc1ccc(Cl)cc1)/N=C(\N)Nc1ccc(Cl)cc1,26.6 µM (active)
16,CC(=O)OCC(=O)[C@@]1(OC(C)=O)[C@@H](C)C[C@H]2[C@@H]3C[C@H](F)C4=CC(=O)C=C[C@]4(C)[C@@]3(F)[C@@H](O)C[C@@]21C,inactive
17,COc1cccc2c1C(=O)c1c(O)c3c(c(O)c1C2=O)C[C@@](O)(C(C)=O)C[C@@H]3O[C@H]1C[C@H](N)[C@H](O)[C@H](C)O1,1.19 µM (active)
18,CCCCCCCCCCCCCCNCCO,inactive
19,CCN(CC)CCOc1ccc(C(O)(Cc2ccc(Cl)cc2)c2ccc(C)cc2)cc1 (stereo not given),21.1 µM (active)
20,CC(Cc1ccccc1)(NC(=O)CN)c1ccccc1 (stereo not given),inactive
